MITF TRPM1 HTS: activators of MITF-driven TRPM1 promoter activity in SK-MEL-5 cells. SK-MEL-5 TRPM1-promoter luciferase, 24 h; % of positive control, neutral wells = 0. activation, % at 12.5 µM. 300,000 tested, 0.75% active. AID 588334;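 active = mean activation of at least 80% with every replicate also reaching 80%; inconclusive = mean reaches 80% but some replicate falls short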
esBAF inh: SWI/SNF esBAF complex inhibition. 350,000 tested, 2% active. AID 602393. mouse ES cells, Bmi1-luciferase knock-in reporter, 24 h; 100% = twice the neutral-well signal. reporter increase, % at 12.5 µM; in the data active = activation above about 40%; inconclusive = no clear call, values can overlap the other calls;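 also: a rise in the Bmi1 reporter signal indicates esBAF inhibition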
EWS-Fli block: blocks EWS/Fli oncoprotein-driven transcription; A673 NR0B1-luciferase reporter, viability-normalised; 350,000 tested, 0.67% active; AID 651661; inhibition, % at 12.6 µM;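 active = mean inhibition of at least 50% after viability correction, with every replicate also passing that limit; inconclusive = mean reaches 50% but only one of two replicates passes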;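 also: firefly luciferase signal divided by Alamar Blue viability fluorescence both relative to DMSO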
Wnt bcat act: activators of Wnt/beta-catenin signaling. Wnt/beta-catenin reporter cell assay, activator, plate reader. activation, % at 9.35 µM. 300,000 tested, 1.2% active. AID 743398; in the data active = activation above about 30%, passing the limit was not always enough; inconclusive = no clear call, values can overlap the other calls
MITF TRPM1 inh: reduces MITF-dependent TRPM1 promoter luciferase signal; SK-MEL-5 TRPM1 promoter luciferase, 24 h; inhibition, % at 12.5 µM; 330,000 tested, 0.83% active;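 active = mean inhibition across replicates of 60% or more, whatever share of single replicates reaches that level; inconclusive = some that reach 60%, reason not given; inactive = mean inhibition across replicates below 60%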
PAX8 inh HTS: inhibitors of PAX8 transcriptional activity in RMG-I cells; RMG-I TPO-luciferase reporter, SteadyGlo, 24 h; inhibition, % at 12.6 µM; 360,000 tested, 1.2% active;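 active = mean replicate inhibition at least 60% with every replicate also reaching 60%; inconclusive = only one of the two criteria is met; inactive = mean below 60% and not all replicates reaching 60%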;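 also: luciferase light reporting Pax8 driven TPO promoter activity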
A number is an active result. Only some compounds are listed: those with a hit (about 4% of all), similar ones and a draw of the others.

What do the screens show for `N/C(=N\OC(=O)COc1ccccc1)c1cccnc1`?
MITF TRPM1 HTS: 104; EWS-Fli block: inactive; Wnt bcat act: inactive; MITF TRPM1 inh: inactive; PAX8 inh HTS: inactive

What do the screens show for `O=Cc1ccccc1OCCCOc1cccc2cccnc12`?
MITF TRPM1 HTS: inactive; esBAF inh: inactive; EWS-Fli block: inactive; Wnt bcat act: inactive; MITF TRPM1 inh: inactive; PAX8 inh HTS: inactive

What do the screens show for `O=C(C1CCOCC1)N1C[C@@H]2[C@H](c3ccccc31)[C@H](CO)N2Cc1ccccc1`?
esBAF inh: inactive; EWS-Fli block: inactive; PAX8 inh HTS: inactive

What do the screens show for `COc1cccc2oc3ccc(C#Cc4ccccn4)cc3c(=O)c12`?
MITF TRPM1 HTS: inactive; esBAF inh: inactive; EWS-Fli block: inactive; Wnt bcat act: 40; MITF TRPM1 inh: inactive; PAX8 inh HTS: inactive

Results for O=C(Nc1cccc(F)c1)N1CCCCN2[C@H](CO)[C@H](c3ccc(C#Cc4ccccc4)cc3)[C@@H]2C1 ?
EWS-Fli block: inactive; PAX8 inh HTS: inactive

Results for COc1cccc(/C=C/C(=O)Oc2ccc(C(=O)c3ccc(F)cc3)cc2)c1 ?
MITF TRPM1 HTS: inactive; EWS-Fli block: inactive; Wnt bcat act: inactive; MITF TRPM1 inh: inactive; PAX8 inh HTS: inactive

What do the screens show for `COc1cccc(OC)c1C(=O)Nc1nnc(-c2ccc(F)cc2)s1`?
MITF TRPM1 HTS: inactive; esBAF inh: inactive; EWS-Fli block: inactive; Wnt bcat act: inactive; MITF TRPM1 inh: inactive; PAX8 inh HTS: inactive

What do the screens show for `Cc1ccc(S(=O)(=O)c2ccc([N+](=O)[O-])cn2)cc1`?
MITF TRPM1 HTS: inactive; esBAF inh: inactive; EWS-Fli block: 61.1; Wnt bcat act: inactive; MITF TRPM1 inh: 90.8; PAX8 inh HTS: 111.4

Results for CC(=O)Nc1ccccc1OCC(=O)c1ccc2c(c1)OCO2 ?
esBAF inh: inconclusive; Wnt bcat act: 37; MITF TRPM1 inh: inactive; PAX8 inh HTS: inactive

How did Clc1ccccc1OCCCOc1cccc2cccnc12 do in these assays?
esBAF inh: 55; EWS-Fli block: inactive; Wnt bcat act: inactive; MITF TRPM1 inh: inactive; PAX8 inh HTS: inactive

How did CCCC(=O)Nc1ccc2c(c1)C(=O)N(C)C[C@@H](OC)[C@@H](C)CN(CCC(F)(F)F)[C@@H](C)CO2 do in these assays?
esBAF inh: inactive; EWS-Fli block: inactive; PAX8 inh HTS: inactive

How did CCn1nnc(NC(=O)c2ccc(-c3ccccc3[N+](=O)[O-])o2)n1 do in these assays?
MITF TRPM1 HTS: inactive; esBAF inh: inactive; EWS-Fli block: inactive; Wnt bcat act: inactive; MITF TRPM1 inh: inactive; PAX8 inh HTS: inactive

What do the screens show for `Brc1ccc(-n2cc(-c3ccccc3)c3c(NN4CCOCC4)ncnc32)cc1`?
MITF TRPM1 HTS: inactive; EWS-Fli block: inactive; Wnt bcat act: inactive; MITF TRPM1 inh: inactive; PAX8 inh HTS: 95

Results for Fc1ccc2nc(Nc3ccccc3)sc2c1 ?
MITF TRPM1 HTS: inconclusive; esBAF inh: 92; EWS-Fli block: inactive; Wnt bcat act: inactive; MITF TRPM1 inh: inactive; PAX8 inh HTS: inactive

Results for O=C(C[C@H]1CC[C@H](NS(=O)(=O)c2ccccc2)[C@H](CO)O1)NCc1ccccc1F ?
esBAF inh: inactive; EWS-Fli block: inactive; PAX8 inh HTS: inactive

Results for OCC1CCCN(C(=S)Nc2ccc(OC(F)F)cc2)C1 (stereo unspecified) ?
MITF TRPM1 HTS: inactive; EWS-Fli block: inactive; Wnt bcat act: inactive; MITF TRPM1 inh: inactive; PAX8 inh HTS: 135.6

How did C[C@H](CO)N1C[C@H](C)[C@H](CN(C)C(=O)Nc2ccc3c(c2)OCO3)Oc2ccc(NC(=O)Nc3ccc(C(F)(F)F)cc3)cc2CC1=O do in these assays?
esBAF inh: inactive; EWS-Fli block: inactive; PAX8 inh HTS: inactive

What do the screens show for `COC(=O)C(=O)C/C(=N/Nc1ncnc2ccccc12)c1ccc(Cl)cc1`?
MITF TRPM1 HTS: inactive; esBAF inh: inactive; EWS-Fli block: inactive; Wnt bcat act: inactive; MITF TRPM1 inh: inactive; PAX8 inh HTS: inactive

How did O=c1[nH]c(COc2ccc(Br)cc2Cl)nc2ccccc12 do in these assays?
MITF TRPM1 HTS: inconclusive; esBAF inh: 44.9; EWS-Fli block: inactive; Wnt bcat act: 44.3; MITF TRPM1 inh: inactive; PAX8 inh HTS: inactive

What do the screens show for `c1ccc(OCCSc2nnnn2-c2ccccc2)cc1`?
MITF TRPM1 HTS: 90; esBAF inh: inactive; MITF TRPM1 inh: inactive

What do the screens show for `C[C@@H]1CN([C@H](C)CO)C(=O)c2cc(NC(=O)Nc3ccc(F)cc3)ccc2O[C@@H](C)CCCCO[C@@H]1CN(C)Cc1ccc(C(F)(F)F)cc1`?
esBAF inh: inactive; EWS-Fli block: inactive; PAX8 inh HTS: 93

Results for COc1ccc2c(=O)c(C(=O)NCCc3ccccc3)c[nH]c2c1 ?
MITF TRPM1 HTS: inactive; esBAF inh: 55; EWS-Fli block: inactive; Wnt bcat act: inactive; MITF TRPM1 inh: inactive; PAX8 inh HTS: inactive

Results for O=C(C[C@@H]1CC[C@H](NC(=O)Nc2ccccc2F)[C@H](CO)O1)NCc1ccc(Cl)cc1 ?
esBAF inh: inactive; EWS-Fli block: inactive; PAX8 inh HTS: inactive

Results for O=C(NC1CCCC1)c1cc(-c2ccc(Cl)cc2)on1 ?
MITF TRPM1 HTS: 132; esBAF inh: 44; EWS-Fli block: inactive; Wnt bcat act: 30; MITF TRPM1 inh: inactive; PAX8 inh HTS: inactive

Results for C[C@H](CO)N1C[C@H](C)[C@@H](CN(C)Cc2ccc(Cl)c(Cl)c2)OCCCC[C@H](C)Oc2ccc(NC(=O)Nc3ccccc3)cc2C1=O ?
esBAF inh: inactive; EWS-Fli block: inactive; PAX8 inh HTS: 86.8

What do the screens show for `C/C=C/c1ccc([C@H]2[C@@H](CO)N(C(=O)CC)[C@@H]2CNC(=O)CC)cc1`?
esBAF inh: inactive; EWS-Fli block: inactive; PAX8 inh HTS: inactive

What do the screens show for `CCOC(=O)c1sc2nc3n(c(=O)c2c1C)CCCCC3`?
MITF TRPM1 HTS: inconclusive; esBAF inh: 68.1; MITF TRPM1 inh: inactive

Results for Nc1ccc(Cc2nc3c(ccc4ccccc43)[nH]2)cc1 ?
MITF TRPM1 HTS: inactive; esBAF inh: 87.1; EWS-Fli block: inactive; Wnt bcat act: inactive; MITF TRPM1 inh: inactive

How did COc1ccc2c(c1)c1ncn(CCN3CCCC3)c(=O)c1n2C do in these assays?
MITF TRPM1 HTS: inactive; esBAF inh: inactive; MITF TRPM1 inh: inactive

Bioassay records as filed in PubChem.
